Assay outcomes (PubChem)
MCL1 BIM primary = inhibitors of MCL1 binding to BIM-BH3, primary screen, biochemical, fluorescence polarization. Induced myeloid leukemia cell differentiation protein Mcl-1 (Homo sapiens), Q07820. GST-MCL1 / FITC-Bim-BH3 fluorescence polarization. inhibition, % at 10.9 µM. 320,000 compounds, 0.68% hits. AID 2057, 2009;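 active means inhibition above the mean inhibition of all tested compounds plus 3 SD, set per campaign, cut at about 40% in these data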;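 further: 0% = DMSO wells and 100% = unlabeled Bim-BH3 peptide control; higher means more loss of mP so more displacement of Bim peptide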
Target sequence (Q07820 whole entry, looked up): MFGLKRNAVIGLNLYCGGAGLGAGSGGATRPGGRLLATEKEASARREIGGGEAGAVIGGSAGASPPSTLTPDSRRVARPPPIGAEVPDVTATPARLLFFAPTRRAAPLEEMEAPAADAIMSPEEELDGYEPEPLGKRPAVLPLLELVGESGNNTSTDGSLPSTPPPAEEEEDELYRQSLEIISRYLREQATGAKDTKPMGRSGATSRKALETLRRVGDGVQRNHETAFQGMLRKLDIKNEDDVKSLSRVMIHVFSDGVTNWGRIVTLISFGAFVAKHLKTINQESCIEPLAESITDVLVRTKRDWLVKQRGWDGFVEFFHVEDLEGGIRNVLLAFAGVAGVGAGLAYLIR
Bim-Mcl-1 = inhibitors of Bim peptide binding to Mcl-1, primary screen, biochemical, bead-based flow cytometry, multiplex. Induced myeloid leukemia cell differentiation protein Mcl-1 (Homo sapiens), Q07820. Bim peptide-Mcl-1 binding. inhibition, % at 10 µM. 190,000 compounds, 0.1% hits. AID 1009, 2008; in the data active means inhibition above about 40%;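 further: 0% = no compound tracer wells and 100% = peptide blocker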
Bcl-xL primary = inhibitors of human Bcl-xL, primary screen, biochemical, fluorescence polarization, HTS. Bcl-2-like protein 1 (Homo sapiens), Q07817. inhibition, % at 10.9 µM. AID 2129, 2009. 320,000 compounds, 0.7% hits. GST-Bcl-xL / FITC-Bim BH3 peptide fluorescence polarization;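 active means inhibition above the mean of all tested compounds plus 3 SD, cutoff set per campaign, cut at about 30% in these data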;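 further: 0% = DMSO wells and 100% = unlabeled Bim-BH3 peptide competitor; inhibitors lower millipolarization by displacing the labeled peptide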
Target sequence (Q07817 whole entry, looked up): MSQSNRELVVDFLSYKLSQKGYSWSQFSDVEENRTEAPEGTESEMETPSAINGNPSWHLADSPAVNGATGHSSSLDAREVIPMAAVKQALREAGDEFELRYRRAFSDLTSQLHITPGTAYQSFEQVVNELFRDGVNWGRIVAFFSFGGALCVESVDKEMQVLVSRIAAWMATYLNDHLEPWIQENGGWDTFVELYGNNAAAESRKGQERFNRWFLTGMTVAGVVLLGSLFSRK
GLD-1 TGE inh = GLD-1/TGE RNA complex disruptors, primary screen, biochemical, fluorescence polarization; purified GLD-1 + fluorescein TGE RNA; inhibition, % at 5.96 µM; 320,000 compounds, 0.44% hits;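 active means percent inhibition above a per-plate cutoff, the plate mean of test compounds plus 3 SD, cut at about 30% in these data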;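 further: 0% = DMSO wells with GLD-1 and probe and 100% = wells lacking GLD-1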
Mcl1 Noxa PPI = Mcl-1/Noxa binding inhibitors, primary screen, biochemical, TR-FRET, 1536-well | TR-FRET Mcl-1/Noxa peptide binding, 2 h | inhibition, % at 21.7 µM | 220,000 compounds, 1.5% hits | AID 1022, 2008;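 active means compounds that cut the protein-peptide binding signal by more than 50% relative to plate controls in a single-dose test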;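 further: His-tagged Mcl-1 with rhodamine Noxa BH3 peptide and terbium anti-His antibody; 0% = Mcl-1 plus Noxa peptide wells and 100% = peptide-only wells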
Mcl1-Bid inh = Mcl-1/Bid binding inhibitors, primary screen, biochemical, TR-FRET, 1536-well; Induced myeloid leukemia cell differentiation protein Mcl-1 (Homo sapiens), Q07820; TR-FRET Mcl-1/Bid-Dy647 peptide binding; inhibition, % at 21.7 µM; 220,000 compounds, 0.97% hits; AID 1021, 2008;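 active means compounds that cut the binding signal by more than half at the single screening dose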;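 further: His-tagged Mcl-1 with europium anti-His antibody binding Bid BH3 peptide; 0% = Mcl-1 plus peptide wells and 100% = peptide-only wells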
Starred values were filed as active, the others as inactive. Hits are enriched below; roughly 2.3% of the tested compounds scored in any of these assays.

COc1ccc(-c2nnn(CC(=O)N3CCOCC3)n2)cc1 was read as MCL1 BIM primary -4.0, Bim-Mcl-1 -4.0, Bcl-xL primary 3.6, GLD-1 TGE inh 5.7, Mcl1 Noxa PPI -1.1 and Mcl1-Bid inh -12.4.
N#C/C(=C/N1CCOCC1)c1ccccc1 was read as MCL1 BIM primary -6.6, Bim-Mcl-1 0.0, Bcl-xL primary -7.6, GLD-1 TGE inh -10.3, Mcl1 Noxa PPI -11.0 and Mcl1-Bid inh 4.4.
Cc1cnc(CNC(=O)CC2C(=O)NCCN2Cc2ccccc2C(F)(F)F)cn1 (stereo unspecified) was read as MCL1 BIM primary 37.1, Bcl-xL primary 34.6* and GLD-1 TGE inh 26.5.
`CN1CCN(CC2(O)CCN(S(=O)(=O)c3ccc(Cl)cc3)CC2)CC1` gave MCL1 BIM primary -0.4, Bim-Mcl-1 -4.0, Bcl-xL primary 0.7, GLD-1 TGE inh 1.7, Mcl1 Noxa PPI 0.0 and Mcl1-Bid inh -4.2.
Screening COc1cc(CN2CCN(c3ccc(C)cc3)CC2)cc([N+](=O)[O-])c1O returned MCL1 BIM primary 1.9, Bim-Mcl-1 -2.0, Bcl-xL primary 7.9, GLD-1 TGE inh 4.9, Mcl1 Noxa PPI 18.6 and Mcl1-Bid inh 17.8.
CN(C)CC[C@@H](c1ccc(Br)cc1)c1ccccn1 was read as MCL1 BIM primary 8.6, Bcl-xL primary -2.2 and GLD-1 TGE inh 1.5.
CN(c1ccc(F)cc1)S(=O)(=O)c1ccc2[nH]cc(C(=O)O)c(=O)c2c1 was read as MCL1 BIM primary 4.4, Bim-Mcl-1 0.0, Bcl-xL primary 4.7, GLD-1 TGE inh 4.4, Mcl1 Noxa PPI 12.1 and Mcl1-Bid inh 57.9*.
Oc1ccc2cccnc2c1 was read as MCL1 BIM primary 44.6*, Bim-Mcl-1 -4.0, Bcl-xL primary 40.3*, GLD-1 TGE inh 25.4, Mcl1 Noxa PPI 3.8 and Mcl1-Bid inh -1.9.
`CC(=O)Nc1cccc(CP(=O)(c2ccccc2)c2ccccc2)c1` gave MCL1 BIM primary -0.3, Bcl-xL primary -2.2, GLD-1 TGE inh 8.6, Mcl1 Noxa PPI 5.1 and Mcl1-Bid inh -27.8.
Screening Nc1ccc(NC(=O)c2ccccc2)c2c1C(=O)c1ccccc1C2=O returned MCL1 BIM primary 16.8, Bim-Mcl-1 -1.0, Bcl-xL primary 7.7, GLD-1 TGE inh 7.6, Mcl1 Noxa PPI 65.6* and Mcl1-Bid inh 53.5*.
For CCOc1cc(/C=N\Nc2nc(-c3ccc(C)cc3)c(NC(C)=O)s2)ccc1O the results were MCL1 BIM primary 9.2, Bcl-xL primary 2.9, GLD-1 TGE inh -6.7, Mcl1 Noxa PPI 66.8* and Mcl1-Bid inh -6.2.
`Cc1ccccc1NC(=S)N/N=C/c1ccc(O)cc1O` gave MCL1 BIM primary 19.5, Bcl-xL primary 9.4, GLD-1 TGE inh 2.3, Mcl1 Noxa PPI 60.2* and Mcl1-Bid inh -255.7.
For N#C/C(=C\c1ccc(C(=O)O)cc1)c1nc2sc3c(c2c(=O)[nH]1)CCCC3 the results were Mcl1 Noxa PPI 74.0* and Mcl1-Bid inh 12.7.
Screening CCN(CC)CCOc1cc2c(nn1)Oc1ccccc1N2C returned MCL1 BIM primary 10.5, Bim-Mcl-1 4.0, Bcl-xL primary 7.8, GLD-1 TGE inh -0.3, Mcl1 Noxa PPI 37.2 and Mcl1-Bid inh 54.1*.
Cc1ccc(OCc2nnc(SCC(=O)Nc3sc(C)c(C)c3C#N)n2C)cc1 was read as MCL1 BIM primary -5.5, Bim-Mcl-1 -1.0, Bcl-xL primary -2.3, GLD-1 TGE inh 0.1, Mcl1 Noxa PPI -13.5 and Mcl1-Bid inh 5.6.
Screening CCN(CC)C(=O)c1c[nH]c2ccc(S(=O)(=O)Nc3cc(C)cc(C)c3)cc2c1=O returned MCL1 BIM primary 6.9, Bim-Mcl-1 -2.0, Bcl-xL primary 5.2, GLD-1 TGE inh 4.1, Mcl1 Noxa PPI 23.5 and Mcl1-Bid inh 54.6*.
Screening CC(=O)c1c(C)[nH]c(C(=O)Nc2cccc(S(=O)(=O)N(C)C)c2)c1C returned MCL1 BIM primary 8.8, Bim-Mcl-1 -1.0, Bcl-xL primary 3.6, GLD-1 TGE inh 0.8, Mcl1 Noxa PPI 15.8 and Mcl1-Bid inh -11.7.
Screening Cc1c(NC(=O)c2cn3ccccc3n2)cccc1-n1cnnn1 returned MCL1 BIM primary -4.2, Bcl-xL primary -7.1, GLD-1 TGE inh 6.8, Mcl1 Noxa PPI -2.6 and Mcl1-Bid inh -41.8.
`CCCC1=C(C(=O)OCC)C(c2ccc(O)cc2)n2ncnc2N1` (stereo unspecified) gave MCL1 BIM primary 9.7, Bim-Mcl-1 0.0, Bcl-xL primary 8.7, GLD-1 TGE inh 1.8, Mcl1 Noxa PPI 67.3* and Mcl1-Bid inh -46.4.
`CC(=O)Oc1cccc(/C=c2\sc3nc(-c4ccco4)nn3c2=O)c1` gave MCL1 BIM primary 25.0, Bim-Mcl-1 -4.0, Bcl-xL primary 11.2, GLD-1 TGE inh -1.1, Mcl1 Noxa PPI 28.8 and Mcl1-Bid inh -30.1.
Screening COc1ccc(OC)c(NC(=O)CCOc2cccc(C)c2)c1 returned MCL1 BIM primary -12.9, Bcl-xL primary -2.6 and GLD-1 TGE inh -0.2.
Screening Cc1cc(C(=O)Nc2cccc(S(=O)(=O)N3CCCC3)c2)c2ccccc2n1 returned MCL1 BIM primary -2.8, Bcl-xL primary 5.6 and GLD-1 TGE inh -8.4.
For Cn1c(=O)c(=O)n(C)c2cc(S(=O)(=O)N3CCC(N4CCCCC4)CC3)ccc21 the results were MCL1 BIM primary -4.0, Bcl-xL primary 0.0 and GLD-1 TGE inh -2.1.
CC[C@H](C)NC(=O)c1ccc(Cn2c(=S)[nH]c3c([nH]c4ccc(OC)cc43)c2=O)cc1 was read as MCL1 BIM primary 1.8, Bim-Mcl-1 -14.0, Bcl-xL primary -1.3, GLD-1 TGE inh 0.4, Mcl1 Noxa PPI 76.0* and Mcl1-Bid inh 26.7.
`Cc1ccc(-c2cc(-c3ccccc3Cl)c(C#N)c(N)n2)o1` gave MCL1 BIM primary 23.3, Bim-Mcl-1 1.0, Bcl-xL primary 18.1, GLD-1 TGE inh 19.3, Mcl1 Noxa PPI 60.1* and Mcl1-Bid inh 28.3.
Screening Cc1ccccc1NC(=O)c1nnn(-c2ccc3c(c2)OCCO3)c1N returned MCL1 BIM primary 0.3, Bcl-xL primary -0.9 and GLD-1 TGE inh 0.1.
O=C(O)c1ccc(N/N=C/C2=C(N3CCOCC3)C(=C\c3ccccc3)/CC2)cc1 was read as MCL1 BIM primary -22.6, Bcl-xL primary -24.1, GLD-1 TGE inh -2.3, Mcl1 Noxa PPI 75.3* and Mcl1-Bid inh -80.5.
Cc1cc(C=O)c(C)n1-c1cccc(C(=O)O)c1 was read as MCL1 BIM primary -2.8, Bim-Mcl-1 0.0, Bcl-xL primary 1.2, GLD-1 TGE inh -1.7, Mcl1 Noxa PPI 19.5 and Mcl1-Bid inh -44.6.
